# According to PubChem BioAssay AID493204 (National Center for Advancing Translational Sciences (NCATS), 2011):
# The other results are listed elsewhere or left out. Inconclusive results are not listed. Calls of active or inactive are those of the source. The call rests on the fitted dose curve; in most records, active means well fitted inhibition curve with a large enough effect; inconclusive means small, poorly fitted or top-dose-only effect; inactive means flat fitted curve, though single readings scatter.
# Target: Dual specificity protein kinase CLK4 (Homo sapiens) (UniProt Q9HAZ1)
# Test: Confirmation Assay for Inhibitors of CDC-like Kinase 4 (Kinase-Glo Assay): SAR round 2
# Settings: recombinant Clk4, Kinase-Glo ATP luminescence, 4.5 h
# Experimental: NIH Molecular Libraries Probe Production Centers Network [MLPCN] NIH Chemical Genomics Center [NCGC] MLPCN Grant: 1R03MH084827-01 Assay Submitter (PI): Tom Misteli NCGC Assay Overview: Clk4 (Invitrogen, cat# PV3839) was assayed using ATP and the RS repeat peptide (AnaSpec cat # 61722) as substrates. Following the Clk4 reaction, the remaining ATP levels were detected using Promega Kinase-Glo technology wherein the remaining ATP from the kinase reaction is detected using Ultra-Glo luciferase and D-luciferin which generates a bioluminescence signal from the ATP. The positive control for the assay was TG003 (Sigma-Aldrich, cat# 300801-52-9) which has been described as an inhibitor of Clk 4[1].
# NCGC Assay Protocol Summary: Two uL/well of substrate-buffer solution (100 uM RS peptide, 1 uM ATP, 25 mM Tris pH7.5, 10 mM MgCl2, 0.5 mM EGTA, 2.5 mM DTT, 0.01% Triton X-100 final concentration) was dispensed into 1536-well, assay plates (Greiner, solid white medium-binding plates) with Aurora Discovery BioRAPTR Flying Reagent Dispenser (FRD; Beckton-Dickenson). Using a Kalypsys pin tool equipped with a 1536-pin tool, 23 nL of compound solution was transferred to the assay plate. […] Luminescence was detected with the ViewLux plate reader (Perkin Elmer, Waltham, MA) after 5 min incubation using a 5 second exposure time and 2x binning.
# Chain of Dual specificity protein kinase CLK4 (Homo sapiens) (Q9HAZ1 whole entry, looked up): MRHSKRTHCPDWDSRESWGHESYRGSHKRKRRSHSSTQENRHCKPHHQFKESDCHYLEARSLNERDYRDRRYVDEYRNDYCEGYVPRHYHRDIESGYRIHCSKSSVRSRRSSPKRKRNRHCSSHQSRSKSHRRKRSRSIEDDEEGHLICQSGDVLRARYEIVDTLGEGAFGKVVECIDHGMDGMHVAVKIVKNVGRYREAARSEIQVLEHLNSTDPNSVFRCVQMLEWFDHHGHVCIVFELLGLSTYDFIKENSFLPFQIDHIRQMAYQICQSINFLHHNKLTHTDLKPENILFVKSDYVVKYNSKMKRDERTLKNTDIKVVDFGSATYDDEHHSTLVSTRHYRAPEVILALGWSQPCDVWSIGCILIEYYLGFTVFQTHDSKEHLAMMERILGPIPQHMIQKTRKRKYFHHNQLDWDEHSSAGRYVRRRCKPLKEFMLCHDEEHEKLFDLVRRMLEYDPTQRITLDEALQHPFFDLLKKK
row,SMILES,Potency
1,c1nc(N2CCOCC2)c2cc(-c3ccc4c(c3)OCO4)ccc2n1,104 nM (active)
